From PubChem BioAssay (NCI)
This is part of a sample that, as a whole, favours compounds with a hit. Of some 83,000 tested, about 20% had one in any assay.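 Cell lines were cultured in 96-well plates, exposed to a single compound concentration, and assessed for percent growth 48 hours later.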 A number with no mark means an inactive call. The source made the active and inactive calls. Rule for the calls: active = growth percent below 10; inactive = the rest.

Test system: OVCAR-4 ovarian
Experiment: NCI-60 one-dose screen, 48 h (100 = growth as untreated, 0 = no growth, -100 = all killed)
Details: 10 µM unless noted

Row | SMILES | growth
1 | Cc1cc(C)n(CC(=O)Nc2ccc(-c3nc4ccccc4s3)cc2)n1 | 97.8%
2 | CNS(=O)(=O)Nc1nccc(Cc2c(C)c3ccc(Oc4ncccn4)cc3oc2=O)c1F | 55%
3 | C[C@@H](Oc1cc(-n2cnc3ccc(CN4CCN(C)CC4)cc32)sc1C(N)=O)c1ccccc1C(F)(F)F | 33.8%
4 | COc1ccc(Cl)c(Nc2nc3ccccc3nc2NS(=O)(=O)c2cccc(NC(=O)C(C)(C)N)c2)c1 | 68%
5 | COc1ccc(-c2ccc3c(N4CCOC[C@@H]4C)nc(N4CCOC[C@@H]4C)nc3n2)cc1CO | -26% (active)
6 | O=C(Nc1cccc(Cl)c1)Nc1ncc(CCNc2ncnc3ccsc23)s1 | 24.6%
7 | C#Cc1cccc(Nc2ncnc3cc(OCCOC)c(OCCOC)cc23)c1 | 54.3%
8 | O=C(Nc1ccc(Nc2ncnc3sc4c(c23)CCOC4)cc1)Nc1ccc(Cl)c(C(F)(F)F)c1 | 131%
9 | CCCCN1C(=O)c2cccc3c(-c4ccc5c(c4)ncn5C4CCCCC4)ccc(c23)C1=O | 97.6%
10 | COc1cc(Nc2c(C#N)cnc3cc(OCCCN4CCN(C)CC4)c(OC)cc23)c(Cl)cc1Cl | 56%
11 | COc1ncc(-c2ccc3nccc(-c4ccnnc4)c3c2)cc1NS(=O)(=O)c1ccc(F)cc1F | -8.87% (active)
12 | C/C(=C(/c1ccc(Cl)cc1)c1ccc(OCCN2CCCC2)cc1)c1ccccc1 | 91.7%
13 | COc1cc(OC)c(/C=C/S(=O)(=O)Cc2ccc(OC)c(NCC(=O)O)c2)c(OC)c1 | 60.1%
14 | Nc1ncnc2c1ccn2-c1cccc(NC(=O)c2ccc(N3CCOCC3)c(C(F)(F)F)c2)c1 | 104%
15 | C/C=C/C=N/NC(=S)Nc1ccccc1 | 94.1%
16 | C=CC(=O)Nc1cc(Nc2nccc(-c3cn(C)c4ccccc34)n2)c(OC)cc1N(C)CCN(C)C | -13.5% (active)
17 | C[C@@H](NC(=O)c1ncnc(N)c1Cl)c1ncc(C(=O)Nc2cc(C(F)(F)F)c(Cl)cn2)s1 | 98.5%
18 | COc1cc2c(Oc3ccc4[nH]c(C)cc4c3F)ncnc2cc1OCCCN1CCCC1 | 74%
19 | NC[C@@](O)(c1ccc(Cl)cc1)c1ccc(-c2cn[nH]c2)cc1 | 16.9%
20 | Cc1cc(O)cc(-c2c(-c3ccnc(-c4cccnc4)c3)cnn2C)c1 | 60.9%

Row | SMILES | growth
21 | CS(=O)(=O)N1CCN(Cc2cc3nc(-c4cccc5[nH]ncc45)nc(N4CCOCC4)c3s2)CC1 | 47.8%
22 | CN[C@@H]1C[C@H]2O[C@@](C)([C@@H]1OC)n1c3ccccc3c3c4c(c5c6ccccc6n2c5c31)C(=O)N[C@H]4O | 16%
23 | O=c1[nH]ccc2c(S(=O)(=O)N3CCCNCC3)cccc12 | 89.5%
24 | CCN(CCCOc1ccc2c(Nc3cc(CC(=O)Nc4cccc(F)c4)[nH]n3)ncnc2c1)CCOP(=O)(O)O | 79.9%
25 | Cn1cc(-c2cnn3c(N)c(Br)c([C@@H]4CCCNC4)nc23)cn1 | 61.2%
26 | C[C@@H](Nc1cc(F)cc(F)c1)c1cc(C(=O)N(C)C)cc2c(=O)cc(N3CCOCC3)oc12 | 88.2%
27 | COc1ccc2c(CCCc3ccc(Cl)cc3Cl)c3[n+](cc2c1OC)CCc1cc2c(cc1-3)OCO2 | 20.5%
28 | Cn1c(=O)c(F)c(Nc2ccc(I)cc2F)c2c(=O)n(C[C@@H](O)CO)cnc21 | 55.8%
29 | CC(C)(C)c1cnc(CSc2cnc(NC(=O)C3CCNCC3)s2)o1 | 9.94% (active)
30 | NC1(C(=O)N[C@@H](CCO)c2ccc(Cl)cc2)CCN(c2ncnc3[nH]ccc23)CC1 | 64.9%
31 | COC(=O)c1ccc2c(C(=Nc3ccc(N(C)C(=O)CN4CCN(C)CC4)cc3)c3ccccc3)c(O)[nH]c2c1 | 68.5%
32 | CS(=O)(=O)CCNCc1ccc(-c2ccc3ncnc(Nc4ccc(OCc5cccc(F)c5)c(Cl)c4)c3c2)o1 | -51.2% (active)
33 | C1=C\COCc2cc(ccc2OCCN2CCCC2)Nc2nccc(n2)-c2cccc(c2)COC/1 | -4.87% (active)
34 | O=C(Nc1cn[nH]c1-c1nc2ccc(CN3CCOCC3)cc2[nH]1)NC1CC1 | 78.5%
35 | Cc1cc2c(-c3nc4ccccn4c3N)c(O)c(O)cc2c(O)c1-c1c(C)cc2c(-c3nc4ccccn4c3N)c(O)c(O)cc2c1O | 33.7%
36 | Cc1csc(-c2nnc(Nc3ccc(Oc4ncccc4-c4ccnc(N)n4)cc3)c3ccccc23)c1 | 60.3%
37 | CC(C)CC(=O)Nc1n[nH]c2c1CN(C(=O)C1CCN(C)CC1)C2(C)C | 33.5%
38 | Cc1ccccc1N1C(c2ccccc2)=NNC12C=CC(=O)C=C2Cl (centres undefined) | 117%
39 | C=CCn1c(=O)c2cnc(Nc3ccc(N4CCN(C)CC4)cc3)nc2n1-c1cccc(C(C)(C)O)n1 | 20.2%
